Drawing on PubChem BioAssay (NCI), this text covers growth for eight compounds.

Among the test systems are HCT-15 colon; HT29 colon; SNB-75 CNS; SNB-19 CNS; U251 CNS; PC-3 prostate; SK-MEL-5 melanoma; UACC-62 melanoma; LOX IMVI melanoma; SK-MEL-28 melanoma; SK-MEL-2 melanoma; EKVX NSCLC; SN12C renal; UO-31 renal; TK-10 renal; ACHN renal; CAKI-1 renal; A498 renal; CCRF-CEM leukemia; MOLT-4 leukemia.
What all share (assay): NCI-60 one-dose screen, 48 h (100 = growth as untreated, 0 = no growth, -100 = all killed)
Conditions in all cases: 10 µM unless noted

The panel holds about 83,000 compounds, 20% with a hit somewhere; the sample as a whole holds those more often.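 Values shown are percent growth following 48 h exposure of cells in 96-well plates to a single concentration of compound; below 10 was considered active.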 A number with no mark means an inactive call. Activity calls are given as the source filed them.

In the case of `Clc1ccc(C2=Nn3c(nnc3-c3cc(Cl)cc(Cl)c3Cl)SC2)cc1`, the growth in the experiment with HCT-15 colon was 32.3%; in the experiment with HT29 colon it was 6.41% (active); in the experiment with SNB-75 CNS it was 31.7%; in the experiment on SNB-19 CNS, 32.8%; in the experiment with U251 CNS, 20.9%; in the experiment on PC-3 prostate it was 20.2%. Also, the growth was 0.698% (active) in the experiment with SK-MEL-5 melanoma; 31.9% in the experiment with UACC-62 melanoma; 39.8% with LOX IMVI melanoma; 62.1% in the experiment on SK-MEL-28 melanoma; 80.3% in the experiment with SK-MEL-2 melanoma; 70.6% in the experiment on EKVX NSCLC. The growth is 88.4% in the experiment on SN12C renal; 51.6% in the experiment on UO-31 renal; 87.4% with TK-10 renal; 58.2% in the experiment with ACHN renal; 78.7% with CAKI-1 renal; 55.9% with A498 renal. For the same compound, the figures for the growth in the experiment on CCRF-CEM leukemia and in the experiment with MOLT-4 leukemia were 36.1% and 26.7%, respectively.
For `CC1=NC(=S)NC(c2ccccc2)/C1=C1/CC(c2ccccc2O)NN1` (stereo not given), the growth was 97.3% in the experiment on HCT-15 colon; 105% in the experiment with HT29 colon; 80.7% with SNB-75 CNS; 94.2% with SNB-19 CNS; 103% in the experiment with U251 CNS; 95% in the experiment with PC-3 prostate. In addition, the growth in the experiment on SK-MEL-5 melanoma is 102%; in the experiment with UACC-62 melanoma it was 97.8%; in the experiment on LOX IMVI melanoma it was 101%; with SK-MEL-28 melanoma, 104%; in the experiment with SK-MEL-2 melanoma it was 108%; in the experiment with EKVX NSCLC, 95.7%. The growth with SN12C renal was 97.5%; with UO-31 renal, 73.1%; with TK-10 renal, 138%; in the experiment with ACHN renal, 101%; with CAKI-1 renal it was 84.8%; in the experiment with A498 renal, 93.8%. In addition, the growth in the experiment on CCRF-CEM leukemia is 99.1%; in the experiment on MOLT-4 leukemia it was 99.9%.
Take `Cc1ccc(NC(=O)c2ccc(Nc3ncnc4c3cnn4-c3cccc(F)c3)cc2)cc1`: the growth in the experiment on HCT-15 colon was 100%; with HT29 colon, 98.8%; in the experiment with SNB-75 CNS it was 93.5%; in the experiment with SNB-19 CNS it was 94.2%; in the experiment with U251 CNS, 102%; in the experiment on PC-3 prostate it was 100%. The growth was 99.8% in the experiment with SK-MEL-5 melanoma; 90.7% in the experiment on UACC-62 melanoma; 92.8% in the experiment with LOX IMVI melanoma; 106% with SK-MEL-28 melanoma; 104% with SK-MEL-2 melanoma; 102% with EKVX NSCLC. Moreover, the growth in the experiment on SN12C renal is 96.2%; with UO-31 renal it was 90.8%; in the experiment on TK-10 renal, 105%; in the experiment with ACHN renal, 98.4%; in the experiment on CAKI-1 renal it was 90.7%; with A498 renal it was 80.7%. Further, the values for the growth in the experiment on CCRF-CEM leukemia and in the experiment on MOLT-4 leukemia were 95.5% and 96.3%, respectively.
`Nc1nc(=O)n([C@H]2CC=C(CO)O2)cc1F`: the growth in the experiment with HCT-15 colon is 101%; in the experiment with HT29 colon it was 91.9%; in the experiment with SNB-75 CNS, 102%; in the experiment on SNB-19 CNS, 96.3%; with U251 CNS, 95%; in the experiment with PC-3 prostate, 92.1%. For the same compound, the growth with SK-MEL-5 melanoma was 100%; in the experiment on UACC-62 melanoma it was 92.4%; with LOX IMVI melanoma, 92.5%; in the experiment on SK-MEL-28 melanoma it was 105%; in the experiment with SK-MEL-2 melanoma it was 102%; in the experiment with EKVX NSCLC it was 110%. In addition, the growth with SN12C renal is 96.8%; in the experiment on UO-31 renal, 91.5%; with TK-10 renal, 99.3%; with ACHN renal, 110%; in the experiment on CAKI-1 renal it was 94.6%; in the experiment with A498 renal, 75.8%. In addition, the growth in the experiment with CCRF-CEM leukemia was 103%; in the experiment on MOLT-4 leukemia, 90.5%.
As for `C=CCn1c(SCC(=O)Nc2ccc(C(=O)/C=C/c3ccc(Cl)cc3)cc2)nnc1-c1ccccc1`, the growth in the experiment with HCT-15 colon is 87.7%; in the experiment with HT29 colon it was 89.2%; in the experiment with SNB-75 CNS, 70.8%; in the experiment with SNB-19 CNS, 92.6%; with U251 CNS, 94.3%; in the experiment on PC-3 prostate, 75.2%. Also, the growth in the experiment on SK-MEL-5 melanoma was 98.7%; in the experiment on UACC-62 melanoma, 85.1%; in the experiment with LOX IMVI melanoma, 92.3%; in the experiment on SK-MEL-28 melanoma it was 90.2%; in the experiment on SK-MEL-2 melanoma it was 109%; with EKVX NSCLC it was 92.3%. Besides, the growth with SN12C renal is 92.8%; in the experiment with UO-31 renal, 76.5%; in the experiment on TK-10 renal it was 87.9%; with ACHN renal it was 99.9%; with CAKI-1 renal it was 92.6%; in the experiment on A498 renal, 99.5%. Besides, the results for the growth in the experiment on CCRF-CEM leukemia and in the experiment on MOLT-4 leukemia were 85.6% and 68.6%, respectively.
As for `CCOC(=O)c1c(C)c2c(n1Cc1ccccc1)CSc1cc(C#N)c(=O)[nH]c1-2`, the growth in the experiment with HCT-15 colon is 66.3% [100 µM]; with HT29 colon, 71% [100 µM]; in the experiment on SNB-75 CNS, 25.4% [100 µM]; in the experiment with SNB-19 CNS it was 89.3% [100 µM]; in the experiment on U251 CNS it was 49.8% [100 µM]; in the experiment with PC-3 prostate, 70% [100 µM]. For the same compound, the growth in the experiment with SK-MEL-5 melanoma is 100% [100 µM]; with UACC-62 melanoma, 70.9% [100 µM]; with LOX IMVI melanoma, 72.9% [100 µM]; with SK-MEL-28 melanoma it was 105% [100 µM]; with SK-MEL-2 melanoma, 92.2% [100 µM]; with EKVX NSCLC, 67.1% [100 µM]. Also, the growth is 80.6% [100 µM] in the experiment on SN12C renal; 85.6% [100 µM] in the experiment with UO-31 renal; 40.5% [100 µM] in the experiment with TK-10 renal; 49.3% [100 µM] with ACHN renal; 58.9% [100 µM] with CAKI-1 renal; 92% [100 µM] with A498 renal. Moreover, the growth in the experiment with CCRF-CEM leukemia was 90.4% [100 µM]; in the experiment on MOLT-4 leukemia, 118% [100 µM].
Take `O=C1NCCN1/N=C/c1c(Cl)n(Cc2ccc(Cl)cc2)c2ccccc12`: the growth was 93.3% with HCT-15 colon; 111% in the experiment on HT29 colon; 94.4% in the experiment with SNB-75 CNS; 107% with SNB-19 CNS; 75.5% with U251 CNS; 89% in the experiment on PC-3 prostate. Besides, the growth in the experiment on SK-MEL-5 melanoma was 68%; with UACC-62 melanoma, 53.5%; in the experiment on LOX IMVI melanoma, 72.7%; in the experiment on SK-MEL-28 melanoma, 112%; in the experiment with SK-MEL-2 melanoma it was 91.7%; in the experiment with EKVX NSCLC, 88.9%. The growth in the experiment with SN12C renal is 85.8%; in the experiment with UO-31 renal it was 72.4%; in the experiment on TK-10 renal it was 90.8%; with ACHN renal, 94.4%; with CAKI-1 renal, -18.9% (active); in the experiment with A498 renal, -85.5% (active). Also, the growth was 89% in the experiment with CCRF-CEM leukemia and 65.6% in the experiment on MOLT-4 leukemia.
As to `COc1ccc(N/N=C/c2ccc3c(c2)Sc2ccccc2N3C)cc1`, the growth is 84.5% in the experiment on HCT-15 colon; 98.6% in the experiment on HT29 colon; 73.5% in the experiment on SNB-75 CNS; 81.1% in the experiment with SNB-19 CNS; 63.9% with U251 CNS; 44.4% with PC-3 prostate. Also, the growth with SK-MEL-5 melanoma is 77%; with UACC-62 melanoma, 10.8%; with LOX IMVI melanoma, 28.1%; in the experiment with SK-MEL-28 melanoma it was 100%; in the experiment on SK-MEL-2 melanoma, 98%; in the experiment on EKVX NSCLC, 65.9%. Besides, the growth in the experiment on SN12C renal was 79.3%; with UO-31 renal, 42.1%; in the experiment with TK-10 renal, 114%; in the experiment with ACHN renal it was 51.6%; with CAKI-1 renal it was 26.2%; in the experiment with A498 renal it was 17.5%. Further, the growth in the experiment with CCRF-CEM leukemia was 73.6%; with MOLT-4 leukemia, 38.8%.
